Measurements reported in PubChem BioAssay AID624125 (The Scripps Research Institute Molecular Screening Center, 2012).
Among all 360,000 compounds or so, about 2,600 (0.72%) were called active.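 Rule for the calls: active = inhibition above its plate's cutoff, the mean inhibition of sample wells plus 3 SD (cut at about 27% in these data); inactive = the rest.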 The list comes from a sample in which actives are over-represented; it also holds similar structures and randomly drawn compounds.

target: Muscarinic acetylcholine receptor M4 (Homo sapiens) (UniProt P08173); test: human M4 muscarinic receptor antagonists, primary screen, CHO cells, Fluo-8 calcium fluorescence (AID 624125); details: CHO-hM4 cells, ACh EC80, Fluo-8 calcium fluorescence; at 3 µM; stronger effect = higher value;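 note: 0% = acetylcholine EC80 with DMSO and 100% = DMSO without agonist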
Sequence (P08173 whole entry, looked up): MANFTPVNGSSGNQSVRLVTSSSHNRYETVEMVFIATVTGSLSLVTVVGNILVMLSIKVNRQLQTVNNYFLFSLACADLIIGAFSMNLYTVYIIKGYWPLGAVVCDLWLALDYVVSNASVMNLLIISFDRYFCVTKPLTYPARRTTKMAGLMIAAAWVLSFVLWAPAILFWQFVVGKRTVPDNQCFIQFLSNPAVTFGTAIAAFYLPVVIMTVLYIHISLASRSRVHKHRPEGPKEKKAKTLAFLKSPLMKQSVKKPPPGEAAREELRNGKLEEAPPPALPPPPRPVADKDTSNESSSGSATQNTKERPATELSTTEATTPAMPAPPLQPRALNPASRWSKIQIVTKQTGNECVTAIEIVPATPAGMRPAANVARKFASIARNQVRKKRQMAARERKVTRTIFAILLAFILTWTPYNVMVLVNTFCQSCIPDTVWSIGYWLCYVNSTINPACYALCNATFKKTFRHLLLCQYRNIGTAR

| Structure (SMILES) | inhibition |
| --- | --- |
| CCCNC(=O)C[C@@H]1CC[C@@H]2[C@H](COC[C@H](O)CN2C(=O)c2cc(Cl)cc(Cl)c2)O1 | 2.23% (inactive) |
| CCNS(=O)(=O)c1ccc(NC(=O)Nc2cccc(C(F)(F)F)c2)cc1 | 30.8% (active) |
| O=C(CN1C(=O)/C(=C\c2ccc(C(F)(F)F)cc2)Sc2ccccc21)NCc1ccco1 | 14.8% (inactive) |
| Cc1n[nH]c(=O)c2c(NC(=O)CSc3cc(Cl)ccc3Cl)oc(C)c12 | -3.66% (inactive) |
| CC(=O)N[C@@H](C)C(=O)N1CCC(n2nccc2NC(=O)CCCc2ccccc2)CC1 | -1.73% (inactive) |
| COc1cccc(-c2noc(C3CCCN(C(=O)c4ccc(F)cc4)C3)n2)c1 (centres undefined) | -18% (inactive) |
| COCCn1c(SCC(=O)Nc2ccc(F)cc2F)nc2c(c1=O)SCC2 | -3.44% (inactive) |
| Cc1cccc(CSc2nnc(C)c(=O)n2N)c1 | -5.35% (inactive) |
| Cc1cccc(-n2c(O)c(C=Nc3ccccc3N)c(=O)[nH]c2=O)c1 | 4.12% (inactive) |
| C=C(C)c1cccc(C(C)(C)NC(=O)N2CCN(c3ncccn3)CC2)c1 | 6.08% (inactive) |
| CC(NCCO)C(=O)C12CC3CC(CC(C3)C1)C2 (centres undefined) | 2.3% (inactive) |
| CC(C)NC(=O)C1(C)CCCCN1Cc1cccc(C(F)(F)F)c1 (centres undefined) | -7.19% (inactive) |
| CC(C)(C)C(=O)COC(=O)c1cc(S(=O)(=O)N2CCCCC2)ccc1N1CCOCC1 | -6.6% (inactive) |
| CC1(C)C[C@H]2C3=CCC4[C@@]5(C)CC[C@H](O)[C@](C)(CO)C5CC[C@@]4(C)[C@]3(C)C[C@@H](O)[C@@]2(CO)[C@@H](O)[C@@H]1O (some centres undefined) | -13.3% (inactive) |
| CN(O)C(=S)c1ccccc1 | 31.7% (active) |
| Nc1nc(NCc2ccccc2)n(-c2ccccc2)n1 | -15.7% (inactive) |
| CCCCCCCCn1c2c(c(=N)c3c1CCC3)CCCC2 | 36.8% (active) |
| Cc1ccc(CN2CCN(Cc3ccc4ncccc4c3)CC2CCO)cc1 (centres undefined) | -9.31% (inactive) |
| Nc1scc[n+]1Cc1cccc2cccnc12 | -7.43% (inactive) |
| CC1(C)Cc2cccc(OCC(=O)N3CCN(c4ccc([N+](=O)[O-])cc4)CC3)c2O1 | -2.84% (inactive) |
| CCn1c2ccccc2c2cc(NC(=S)N3CCOCC3)ccc21 | 3.52% (inactive) |
| Cc1cc2cc(CNC(=O)c3cccs3)ccc2[nH]1 | -4.44% (inactive) |
| C#CCNC(=O)C1=C[C@@H](c2ccccc2)[C@H](CCCO)[C@@H](OCC)O1 | 12.4% (inactive) |
| C=C(C)CNC(=S)Nc1ccc(S(=O)(=O)Nc2cnc3ccccc3n2)cc1 | 2.87% (inactive) |
| Clc1cc(NC2CCCCC2)ncn1 | 98.6% (active) |
| COc1ccc(C(=O)NC2CC(C)(C)Cc3c2cnn3-c2ccccc2)c(OC)c1 (centres undefined) | -2.19% (inactive) |
| CC(C)c1cc(C(=O)N(C)C2CCCN(Cc3ccccc3F)C2)n(C)n1 (centres undefined) | -12.6% (inactive) |

| Structure (SMILES) | inhibition |
| --- | --- |
| Cc1nc2sc(C(=O)c3ccccc3)c(N)c2c2c1CCCC2 | 29.8% (active) |
| C[C@H]1CN([C@@H](C)CO)C(=O)Cc2cc(NC(=O)Cc3ccccc3)ccc2O[C@H]1CN(C)S(=O)(=O)c1cccs1 | 35.1% (active) |
| CCC1OC(c2ccc([N+](=O)[O-])cc2)=Nc2ccccc21 (centres undefined) | 31.2% (active) |
| O=C(NCCc1ccccc1)c1ccc2c(c1)N(Cc1ccccc1)CCS2 | 35% (active) |
| CCOC(=O)N(Cc1ccccc1)C1CC1 | 2.24% (inactive) |
| O=C(COc1ccc(S(=O)(=O)NCc2ccccc2)cc1)N1CCOCC1 | 4.93% (inactive) |
| C=CCSc1nc(N)cc(=O)[nH]1 | 4.39% (inactive) |
| O=C1C=C(c2ccc(Cl)cc2)C(=O)N1Nc1ccccc1 | 32% (active) |
| CN1CCC[C@@H]1CCO[C@](C)(c1ccccc1)c1ccc(Cl)cc1 | 97.7% (active) |
| N=c1c2c3c(sc2ncn1CCCN1CCOCC1)CCCCC3 | 10.8% (inactive) |
| COc1cc(SC#N)ccc1N=Cc1c(C)[nH]n(-c2ccc(C)cc2)c1=O | 39.7% (active) |
| CC1(C)Cc2c(sc3nc4n(c(=N)c23)CCCCC4)CO1 | 3.83% (inactive) |
| O=C(Nc1c2c(nn1-c1ccc(F)cc1)CS(=O)C2)C12CC3CC(CC(C3)C1)C2 (centres undefined) | -0.1% (inactive) |
| Cc1ccc(NS(=O)(=O)c2cc3c(cc2C)NC(=O)CO3)cc1 | 2.56% (inactive) |
| COc1cc(OC)c2ccc(=O)oc2c1C(CCN1CCN(c2ccccc2)CC1)c1ccc2c(c1)OCO2 (centres undefined) | 4.01% (inactive) |
| Cc1cc(OCCN2CCCC2)cc(C(C)C)c1 | 33% (active) |
| CC1(C)C2CC[C@]3(C)C(CC=C4[C@@H]5C[C@@](C)(CO)CC[C@]5(C(=O)O)CC[C@]43C)[C@@]2(C)CC[C@@H]1O (some centres undefined) | 45.8% (active) |
| C=CCC(NC(=O)Cc1ccccc1)C(=O)NCCC (centres undefined) | 0.03% (inactive) |
| CCCC(=O)Nc1ncnc2c1ncn2[C@@H]1O[C@@H]2OP(=O)(O)OC[C@H]2[C@H]1OC(=O)CCC | -12.4% (inactive) |
| COc1ccc(C(=O)Oc2ccc(-c3nnco3)cc2)cc1S(=O)(=O)N1CCOCC1 | -11.2% (inactive) |
| Cc1cc(O)ccc1NC1=CC(=O)CC(C)(C)C1 | 2.61% (inactive) |
| Cc1ccc(C(=O)N2CCCc3ccccc32)c(Cl)c1 | -5.91% (inactive) |
| CCC(=O)OCc1c(C(F)(F)F)nn(C)c1Oc1cccc(C(F)(F)F)c1 | 9.7% (inactive) |
| CCOC(=O)[C@]12CCCC=C1N(CCC1=CCCCC1)C(=O)[C@H](CC(=O)NCCCOC)C2 | -3.81% (inactive) |
| CCC(=O)Nc1ccc2nc(C)n(Cc3ccccc3Cl)c(=O)c2c1 | 6.19% (inactive) |
| Cc1nn(Cc2ccccc2)c(C)c1CNC(=O)c1ccc(F)c(S(=O)(=O)N2CCOCC2)c1 | -8.04% (inactive) |
| CC(c1ccccn1)N(C)C(=O)c1ccc2nc(Cc3cccc(Cl)c3)oc2c1 (centres undefined) | 0.98% (inactive) |
